Results reported in the supplement of paper PMC11732987, “Enantioselective OTUD7B fragment discovery through chemoproteomics screening and high-throughput optimisation” (Communications Chemistry, 2025).

Assays:
Assay in all cases: log2 ratio of Biotin-Ahx-Ub-VS probe labelling (fragment/DMSO); higher = less target engagement (more negative = stronger competition), active = hit call of the paper (q ≤ 0.05, log2 ratio ≤ -1)
Conditions in all cases: compound concentration: 200 uM; treatment time: 3 h
OTUD6B = molecular target: T1, OTUD6B (UniProt Q8N6M0)
T1 sequence (whole entry): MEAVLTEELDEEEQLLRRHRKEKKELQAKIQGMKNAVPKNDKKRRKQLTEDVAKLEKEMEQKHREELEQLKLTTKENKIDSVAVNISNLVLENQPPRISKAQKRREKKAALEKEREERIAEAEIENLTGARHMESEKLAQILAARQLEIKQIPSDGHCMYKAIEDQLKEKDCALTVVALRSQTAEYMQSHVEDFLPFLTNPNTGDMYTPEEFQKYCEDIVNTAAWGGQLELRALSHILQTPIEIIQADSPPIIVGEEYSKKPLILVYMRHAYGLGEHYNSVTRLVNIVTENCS
In short: (§1)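 Labelling with Biotin-Ahx-Ub-VS (0.5 µM final, 1 h) followed a 3 h triplicate treatment of HEK293T lysate (495 µg per sample, Tris/CHAPS/IGEPAL buffer with protease inhibitors) with fragment at 200 µM or vehicle. Labelled DUBs were NeutrAvidin-enriched, digested with LysC and trypsin, and run by diaPASEF LC-MS/MS. The values, average log2 fragment/vehicle ratios by unpaired t-test, come from global-median-normalised Spectronaut label-free quantities. Proteins with ≥2 unique peptides were used.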

OTUD7B = molecular target: T2, OTUD7B (UniProt Q6GQQ9)
T2 sequence (whole entry): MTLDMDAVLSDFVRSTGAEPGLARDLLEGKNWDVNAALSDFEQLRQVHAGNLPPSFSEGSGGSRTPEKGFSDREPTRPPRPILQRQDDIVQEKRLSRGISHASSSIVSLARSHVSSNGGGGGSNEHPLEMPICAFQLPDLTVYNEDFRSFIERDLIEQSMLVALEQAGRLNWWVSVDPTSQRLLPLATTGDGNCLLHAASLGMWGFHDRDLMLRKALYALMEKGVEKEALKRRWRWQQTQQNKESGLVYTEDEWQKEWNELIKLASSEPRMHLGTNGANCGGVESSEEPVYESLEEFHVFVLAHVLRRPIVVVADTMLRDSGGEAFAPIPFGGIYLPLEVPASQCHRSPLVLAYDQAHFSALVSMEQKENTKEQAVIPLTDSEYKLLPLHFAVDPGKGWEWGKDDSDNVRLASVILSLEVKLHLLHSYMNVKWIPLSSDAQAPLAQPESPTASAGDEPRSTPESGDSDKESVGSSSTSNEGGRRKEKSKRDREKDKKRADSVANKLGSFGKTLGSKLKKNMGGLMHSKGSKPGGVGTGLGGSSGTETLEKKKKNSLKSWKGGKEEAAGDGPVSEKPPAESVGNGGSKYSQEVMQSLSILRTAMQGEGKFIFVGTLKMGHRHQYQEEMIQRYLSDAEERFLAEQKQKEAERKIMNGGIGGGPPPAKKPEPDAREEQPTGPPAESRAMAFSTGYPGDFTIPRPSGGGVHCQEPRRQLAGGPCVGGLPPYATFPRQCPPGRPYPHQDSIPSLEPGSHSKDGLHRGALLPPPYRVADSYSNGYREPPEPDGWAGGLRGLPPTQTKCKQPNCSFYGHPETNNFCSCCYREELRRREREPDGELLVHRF
In short: as §1

PRPF8 = PRPF8 (UniProt Q6P2Q9)
In short: as §1

PSMD7 = molecular target: T3, PSMD7 (UniProt P51665)
T3 sequence (whole entry): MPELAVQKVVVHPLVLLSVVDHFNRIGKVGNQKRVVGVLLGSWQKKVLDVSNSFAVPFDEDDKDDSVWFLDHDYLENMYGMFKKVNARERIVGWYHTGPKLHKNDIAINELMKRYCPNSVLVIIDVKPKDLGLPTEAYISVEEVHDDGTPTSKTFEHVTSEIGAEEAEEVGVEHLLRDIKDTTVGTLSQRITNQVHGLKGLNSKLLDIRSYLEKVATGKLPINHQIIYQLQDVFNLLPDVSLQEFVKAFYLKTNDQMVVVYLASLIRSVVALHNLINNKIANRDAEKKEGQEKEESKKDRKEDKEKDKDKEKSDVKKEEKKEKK
In short: as §1

UCHL1 = UCHL1 (UniProt P09936)
In short: as §1

UCHL3 = molecular target: T4, UCHL3 (UniProt P15374)
T4 sequence (whole entry): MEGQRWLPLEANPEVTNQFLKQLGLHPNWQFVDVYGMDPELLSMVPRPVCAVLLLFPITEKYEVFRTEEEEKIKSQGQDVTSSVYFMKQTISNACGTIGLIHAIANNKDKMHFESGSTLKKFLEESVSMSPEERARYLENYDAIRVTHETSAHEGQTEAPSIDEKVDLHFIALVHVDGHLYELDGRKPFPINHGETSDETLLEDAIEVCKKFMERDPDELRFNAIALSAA
In short: as §1

UCHL5 = molecular target: T5, UCHL5 (UniProt Q9Y5K5)
T5 sequence (whole entry): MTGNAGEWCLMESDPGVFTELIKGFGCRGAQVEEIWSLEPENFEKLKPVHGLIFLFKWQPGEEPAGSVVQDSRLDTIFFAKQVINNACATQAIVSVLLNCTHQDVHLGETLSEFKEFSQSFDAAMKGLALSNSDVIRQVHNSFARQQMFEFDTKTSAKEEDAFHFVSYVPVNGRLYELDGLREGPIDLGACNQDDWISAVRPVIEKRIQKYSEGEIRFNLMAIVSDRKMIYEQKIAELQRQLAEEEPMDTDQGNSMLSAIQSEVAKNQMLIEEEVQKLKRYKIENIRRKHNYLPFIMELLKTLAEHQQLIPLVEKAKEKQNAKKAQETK
In short: as §1

USP10 = USP10 (UniProt Q14694)
In short: as §1

USP15 = molecular target: T6, USP15 (UniProt Q9Y4E8)
T6 sequence (whole entry): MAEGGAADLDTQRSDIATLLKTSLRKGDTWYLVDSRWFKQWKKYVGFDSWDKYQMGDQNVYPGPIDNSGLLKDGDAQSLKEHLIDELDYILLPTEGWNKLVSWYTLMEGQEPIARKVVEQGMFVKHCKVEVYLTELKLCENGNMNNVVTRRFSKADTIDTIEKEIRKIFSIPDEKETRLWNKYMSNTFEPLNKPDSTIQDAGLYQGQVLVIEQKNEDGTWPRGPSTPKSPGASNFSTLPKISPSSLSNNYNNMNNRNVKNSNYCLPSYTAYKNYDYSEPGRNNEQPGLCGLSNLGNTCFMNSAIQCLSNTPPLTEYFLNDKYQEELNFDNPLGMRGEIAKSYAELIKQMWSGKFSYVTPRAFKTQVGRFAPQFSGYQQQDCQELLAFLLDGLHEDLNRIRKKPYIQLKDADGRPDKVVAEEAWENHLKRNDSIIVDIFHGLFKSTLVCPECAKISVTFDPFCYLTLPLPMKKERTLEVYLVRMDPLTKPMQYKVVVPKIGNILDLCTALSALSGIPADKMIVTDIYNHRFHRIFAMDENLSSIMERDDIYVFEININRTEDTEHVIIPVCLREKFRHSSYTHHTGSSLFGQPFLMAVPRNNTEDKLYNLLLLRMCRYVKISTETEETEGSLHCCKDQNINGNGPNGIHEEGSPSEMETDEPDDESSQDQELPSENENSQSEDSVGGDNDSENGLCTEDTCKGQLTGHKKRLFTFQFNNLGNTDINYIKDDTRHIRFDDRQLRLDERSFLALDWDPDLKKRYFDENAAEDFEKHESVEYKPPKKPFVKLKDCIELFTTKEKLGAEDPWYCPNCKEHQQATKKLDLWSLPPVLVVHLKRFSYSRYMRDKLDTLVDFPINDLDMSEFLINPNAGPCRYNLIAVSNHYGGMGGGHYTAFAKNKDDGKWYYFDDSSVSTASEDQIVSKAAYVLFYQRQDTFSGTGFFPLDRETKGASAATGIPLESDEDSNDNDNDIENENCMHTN
In short: as §1

USP16 = USP16 (UniProt Q9Y5T5)
In short: as §1

Measured: log2 ratio of Biotin-Ahx-Ub-VS probe labelling

USP16, sequence (Q9Y5T5 whole entry, looked up): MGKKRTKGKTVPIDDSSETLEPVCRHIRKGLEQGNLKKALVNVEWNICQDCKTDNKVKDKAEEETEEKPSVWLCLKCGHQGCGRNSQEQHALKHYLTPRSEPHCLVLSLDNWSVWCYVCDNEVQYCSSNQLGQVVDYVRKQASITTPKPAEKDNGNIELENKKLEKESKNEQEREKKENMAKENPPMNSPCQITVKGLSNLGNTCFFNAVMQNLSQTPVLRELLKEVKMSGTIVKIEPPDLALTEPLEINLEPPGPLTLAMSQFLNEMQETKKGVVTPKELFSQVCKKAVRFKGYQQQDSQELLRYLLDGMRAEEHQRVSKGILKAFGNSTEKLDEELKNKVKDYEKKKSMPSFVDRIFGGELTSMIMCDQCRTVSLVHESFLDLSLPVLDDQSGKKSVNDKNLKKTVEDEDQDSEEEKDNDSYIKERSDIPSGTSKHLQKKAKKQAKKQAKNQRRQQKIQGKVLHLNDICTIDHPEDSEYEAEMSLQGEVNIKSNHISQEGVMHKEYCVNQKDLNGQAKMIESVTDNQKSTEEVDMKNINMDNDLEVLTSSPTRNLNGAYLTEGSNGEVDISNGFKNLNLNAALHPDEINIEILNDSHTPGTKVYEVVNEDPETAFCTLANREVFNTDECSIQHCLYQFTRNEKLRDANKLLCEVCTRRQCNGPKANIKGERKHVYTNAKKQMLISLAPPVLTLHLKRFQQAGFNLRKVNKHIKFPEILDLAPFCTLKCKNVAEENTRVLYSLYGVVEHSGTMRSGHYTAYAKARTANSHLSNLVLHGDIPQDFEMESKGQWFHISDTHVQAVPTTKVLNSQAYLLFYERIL
UCHL1, sequence (P09936 whole entry, looked up): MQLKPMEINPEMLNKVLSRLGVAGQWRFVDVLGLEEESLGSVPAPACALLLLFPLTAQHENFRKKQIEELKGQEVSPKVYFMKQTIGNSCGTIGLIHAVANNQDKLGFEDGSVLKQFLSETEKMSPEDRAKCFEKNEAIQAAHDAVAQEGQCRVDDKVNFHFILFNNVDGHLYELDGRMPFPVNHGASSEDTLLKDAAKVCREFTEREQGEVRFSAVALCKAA
USP10, sequence (Q14694 whole entry): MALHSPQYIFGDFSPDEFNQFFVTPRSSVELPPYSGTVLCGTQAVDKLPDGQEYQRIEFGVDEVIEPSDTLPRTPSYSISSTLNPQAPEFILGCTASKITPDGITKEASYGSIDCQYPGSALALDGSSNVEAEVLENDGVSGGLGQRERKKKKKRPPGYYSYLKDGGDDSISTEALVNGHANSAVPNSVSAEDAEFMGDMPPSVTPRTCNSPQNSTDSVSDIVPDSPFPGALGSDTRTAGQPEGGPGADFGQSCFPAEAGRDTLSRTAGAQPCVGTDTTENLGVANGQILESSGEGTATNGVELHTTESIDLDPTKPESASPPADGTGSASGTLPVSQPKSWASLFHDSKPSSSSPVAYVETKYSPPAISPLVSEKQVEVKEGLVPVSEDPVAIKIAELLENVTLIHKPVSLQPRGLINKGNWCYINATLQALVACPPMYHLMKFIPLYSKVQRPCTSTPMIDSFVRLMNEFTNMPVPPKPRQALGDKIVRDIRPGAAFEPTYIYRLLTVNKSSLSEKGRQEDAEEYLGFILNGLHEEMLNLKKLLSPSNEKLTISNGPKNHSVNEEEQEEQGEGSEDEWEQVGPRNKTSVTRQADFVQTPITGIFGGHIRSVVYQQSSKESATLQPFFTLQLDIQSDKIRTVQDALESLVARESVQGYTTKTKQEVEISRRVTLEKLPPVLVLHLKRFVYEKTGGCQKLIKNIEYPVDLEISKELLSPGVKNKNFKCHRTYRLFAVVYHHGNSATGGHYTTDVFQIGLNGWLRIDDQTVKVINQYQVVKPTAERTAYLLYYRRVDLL

COc1cccc(CN(C)C(=O)CCl)c1
inactive: OTUD6B -0.198 | OTUD7B -0.364 | PRPF8 -0.0045 | PSMD7 -0.109 | UCHL3 0.229 | UCHL5 -0.0244 | USP10 -0.22 | USP15 -0.251 | USP16 0.142
active: UCHL1 -1.22
